PAFAH1B3 inh: blocks human PAF acetylhydrolase 1B catalytic subunit 3 | Q15102 | recombinant PAFAH1B3, FP-rhodamine probe, fluorescence polarization | inhibition, % at 3.39 µM | actives 0.28% (n = 340,000);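 active = inhibition above the screen-wide average of all tested compounds plus 3 SD, cut at about 25% in these data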;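 note: 0% = enzyme with DMSO only and 100% = wells lacking PAFAH1B3 protein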
eLon inh: E. coli protease La inhibition | P0A9M0 | purified E. coli Lon protease, fluorescence polarization | inhibition, % at 7.94 µM | actives 0.42% (n = 360,000) | AID 602123; in the data active = inhibition above about 13%, passing the limit was not always enough;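 note: 0% = enzyme with probe and DMSO and 100% = no enzyme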
Target sequence (P0A9M0 whole entry, looked up): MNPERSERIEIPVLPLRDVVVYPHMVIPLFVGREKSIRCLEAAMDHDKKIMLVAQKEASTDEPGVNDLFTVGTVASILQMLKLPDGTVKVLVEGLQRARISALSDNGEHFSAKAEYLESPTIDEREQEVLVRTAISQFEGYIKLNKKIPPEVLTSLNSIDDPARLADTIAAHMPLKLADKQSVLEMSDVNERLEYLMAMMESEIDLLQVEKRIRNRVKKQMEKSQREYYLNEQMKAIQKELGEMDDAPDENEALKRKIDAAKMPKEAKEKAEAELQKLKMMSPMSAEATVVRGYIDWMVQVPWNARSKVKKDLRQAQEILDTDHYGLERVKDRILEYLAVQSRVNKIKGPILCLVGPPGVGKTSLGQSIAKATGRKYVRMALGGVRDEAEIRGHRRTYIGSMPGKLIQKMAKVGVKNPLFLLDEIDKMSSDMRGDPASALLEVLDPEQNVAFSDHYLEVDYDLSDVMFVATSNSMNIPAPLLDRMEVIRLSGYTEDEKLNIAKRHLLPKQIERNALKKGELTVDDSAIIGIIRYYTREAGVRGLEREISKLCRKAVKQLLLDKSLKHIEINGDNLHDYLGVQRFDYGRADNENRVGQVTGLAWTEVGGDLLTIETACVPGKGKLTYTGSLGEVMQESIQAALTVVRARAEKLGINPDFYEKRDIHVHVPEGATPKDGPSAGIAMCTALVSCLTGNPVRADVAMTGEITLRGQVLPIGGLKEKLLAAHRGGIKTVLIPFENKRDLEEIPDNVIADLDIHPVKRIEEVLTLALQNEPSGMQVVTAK
PAFAH1B2 inh: PAFAH1B2 (human) inhibition; recombinant PAFAH1B2, FP-rhodamine activity probe, fluorescence polarization; actives 1.2% (n = 340,000); P68402; inhibition, % at 3.39 µM; AID 492953;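 active = inhibition above the mean of all tested compounds plus 3 SD, cut at about 24% in these data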;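 note: 0% = enzyme with DMSO and 100% = wells lacking PAFAH1B2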
pPAFAH FP inh: pPAFAH (human) enzyme inhibition; inhibition, % at 3.39 µM; Q13093; recombinant pPAFAH, FP-rhodamine probe fluorescence polarization; actives 1.5% (n = 330,000); AID 463082;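 active = inhibition above the mean inhibition across the screen plus 3 SD, cut at about 25% in these data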;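 note: inhibitors block binding of the rhodamine activity-based probe so polarization drops; 0% = enzyme with DMSO and 100% = wells lacking pPAFAH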
PAFAH2 FP inh: PAFAH2 (human) inhibition; Q99487; recombinant PAFAH2, FP-rhodamine activity probe, fluorescence polarization; inhibition, % at 3.39 µM; actives 0.99% (n = 340,000); AID 492956;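 active = inhibition above the mean over all tested compounds plus 3 SD, cut at about 30% in these data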;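 note: inhibitors block probe labeling of enzyme so polarization drops; 0% = enzyme with DMSO and 100% = wells lacking PAFAH2 protein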
Rin1-Abl PPI inh: human Rin1-Abl interaction inhibition; TR-FRET Rin1/Abl binding, biochemical; inhibition, % at 7.35 µM; actives 0.4% (n = 360,000); in the data active = inhibition above about 5%, passing the limit was not always enough
PAFAH2 confirm: confirmation of human PAFAH2 inhibitors | shares compounds with PAFAH2 FP inh | recombinant PAFAH2, FP-rhodamine activity probe, fluorescence polarization | inhibition, % at 3.39 µM | actives 65% (n = 2,300);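 active = mean inhibition over three repeats above a set limit taken from the earlier primary screen, cut at about 30% in these data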;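 note: inhibitor blocks binding of rhodamine activity probe so polarization falls; 0% = enzyme with DMSO and 100% = wells lacking PAFAH2 protein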
PAFAH1B3 confirm: confirmation of human PAFAH1B3 inhibitors; actives 30% (n = 390); shares compounds with PAFAH1B3 inh; inhibition, % at 3.39 µM; AID 493032; recombinant PAFAH1B3, FP-Rh activity-based probe, fluorescence polarization;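 active = average inhibition over triplicate runs above the hit cutoff set in the earlier primary screen, cut at about 25% in these data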;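 note: 0% = enzyme with DMSO and 100% = wells lacking PAFAH1B3 protein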
Rin1-Abl confirm: confirmation of inhibitors of human Rin1-Abl interaction | shares compounds with Rin1-Abl PPI inh | TR-FRET Rin1-Abl binding, purified proteins | inhibition, % at 7.35 µM | actives 49% (n = 1,300) | AID 602124
GFP quencher: GFP fluorescence interference artifact | shares compounds with Rin1-Abl PPI inh | inhibitors/quenchers counterscreen | inhibition, % at 6.75 µM | actives 8.5% (n = 1,300);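 note: ABL1-eGFP fusion protein alone without its partner RIN1-SBP; 0% = protein with vehicle and 100% = wells lacking protein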
GFP quench dose: GFP fluorescence interference dose response | shares compounds with Rin1-Abl PPI inh | GFP fluorescence interference/quenching counterscreen | IC50, µM | 230 tested, under 10 active | AID 602182; call rule not given here;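 note: ABL1-eGFP fusion protein alone without its RIN1 binding partner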
Numbers without * were called inactive; · = no result shown. A selection: hits, their analogues and other compounds. The true share with any hit is near 3.1%. Cut-off read from the data, not from the text of the source, unless noted: active = inhibition above about 6.5%; inactive = the rest.

SMILES	PAFAH1B3 inh	eLon inh	PAFAH1B2 inh	pPAFAH FP inh	PAFAH2 FP inh	Rin1-Abl PPI inh	Rin1-Abl confirm	GFP quencher	others
c1ccc2c(c1)CN(Cc1ccc3c(c1)OCO3)Cc1cnnn1-2	·	8.1	·	·	·	-0.6	·	·
CCOC(=O)[C@]12Cc3cc(C)ccc3[C@H]1N(C)C(=O)c1cc(OC)ccc12	·	8.3	·	·	·	·	·	·
Cc1ccc(N2C(=O)NC(=O)/C(=C/C=C/c3ccco3)C2=O)cc1	-1.2	-207.2	1.6	19.1	2.0	6.2*	2.7	0.4
CNCC(O)c1ccc(O)cc1 (stereo unspecified)	·	-3.8	·	3.1	·	-0.1	·	·
NC(=O)Nc1ccc(C(=O)OCC(=O)Nc2ccc(Cl)cc2C(=O)c2ccccc2)cc1	-3.9	1.9	-1.3	2.9	70.0*	-2.5	·	·	PAFAH2 confirm=51.5*
CCOC(=O)c1c(N)n(CCN2CCCCC2)c2nc3ccccc3nc12	-6.2	-14.2	2.4	-1.4	8.4	-5.0	·	·
COc1ccc(-n2nnnc2C(c2cccc3ccccc23)N2CCC3(CC2)C(=O)NCN3c2ccccc2)cc1 (stereo unspecified)	·	-7.4	·	·	·	0.7	·	·
CCc1ccc2c(CN3CC=C(c4ccccc4)CC3)cc(=O)oc2c1	27.3*	-19.3	2.1	1.6	-2.9	-0.3	·	·	PAFAH1B3 confirm=6.3
COc1ccc2c(CN3CC=C(c4ccccc4)CC3)cc(=O)oc2c1	7.8	5.9	-0.5	-1.3	-0.1	2.7	·	·
CC1=CC(=O)NP(=O)(Oc2ccc3ccccc3c2)N1 (stereo unspecified)	6.5	-1.8	5.5	3.9	44.9*	1.8	·	·	PAFAH2 confirm=23.7
CCOC(=O)c1cc2cc(OC)ccc2n1C1CCN(Cc2ccccc2)CC1	·	11.0	·	·	·	·	·	·
C=C1C(O)[C@@H]2O[C@]3(CC[C@H](/C=C/C(C)[C@@H]4CC(C)=CC5(O[C@H](C[C@@](C)(O)C(=O)O)CCC5O)O4)O3)CC[C@H]2O[C@@H]1C(O)CC(C)[C@H]1OC2(CCCCO2)CCC1C (stereo partly specified)	·	·	·	2.2	·	·	·	·
Cc1cc(/C=C2/C(=O)NC(=O)N(Cc3ccco3)C2=O)c(C)n1-c1ccccc1O	8.2	-34.2	5.5	10.6	31.5*	-3.8	·	·	PAFAH2 confirm=25.5
COc1ccc(-n2nnnc2C(c2cccc(OC)c2OC)N2CCC(n3c(=O)[nH]c4ccccc43)CC2)cc1 (stereo unspecified)	·	2.9	·	·	·	18.6*	15.9*	1.9
CCN(CC)C(=O)c1ccc(NC(=O)c2cccc(S(=O)(=O)N3CCN(Cc4ccccc4)CC3)c2)cc1	4.0	-10.2	-4.4	0.8	0.8	4.0	·	·
CCN(CC)C(=O)c1ccc(NC(=O)c2cc(S(=O)(=O)N3CCCCCC3)ccc2OC)cc1	8.2	0.8	6.1	0.2	7.7	85.6*	89.9*	0.0	GFP quench dose=>67.5
S=C(NCCc1ccccc1)N1Cc2cc(N3CCCCC3)ccc2-n2nncc2C1	·	-14.7	·	·	·	-0.5	·	·
COP(=O)(OC)C(NS(=O)(=O)c1ccccc1)C(Cl)(Cl)Cl (stereo unspecified)	3.5	-0.7	1.8	2.2	7.8	8.0*	-0.5	-0.8
CCCCn1c(NC(=O)c2ccc(Br)o2)c(C(=O)OCC)c2nc3ccccc3nc21	76.8*	-7.5	37.9*	11.2	41.0*	7.3*	4.9	1.2
CC12CCC(=O)C=C1CCC1C2CCC2(C)C(O)CCC12 (stereo unspecified)	4.9	-1.3	-2.0	0.4	34.4*	1.7	·	·	PAFAH2 confirm=-5.1
CC(C)(C)n1nnnc1C(c1cccc2ccccc12)N1CCC2(CC1)C(=O)NCN2c1ccccc1 (stereo unspecified)	·	-0.6	·	·	·	2.3	·	·
C[N+](C)(C)CC(=O)Nc1ccc(Cl)cc1C(=O)c1ccccc1	12.0	2.7	2.1	-6.2	2.7	-1.2	·	·
COc1cc2c(cc1O)[C@@H]1Cc3ccc(OC)c(O)c3CN1CC2	36.5*	3.3	8.1	-0.3	5.5	0.1	·	·	PAFAH1B3 confirm=11.4
Oc1cccc2nc3ccccc3nc12	35.0*	-3.4	2.2	11.8	14.4	-0.6	·	·	PAFAH1B3 confirm=9.6
CCC1(CCC(C)C)C(=O)NC(=O)N(c2ccccc2)C1=O (stereo unspecified)	·	-2.0	·	·	·	·	·	·
SMILES	PAFAH1B3 inh	eLon inh	PAFAH1B2 inh	pPAFAH FP inh	PAFAH2 FP inh	Rin1-Abl PPI inh	Rin1-Abl confirm	GFP quencher	others
COc1ccc(-n2nnnc2C(C2CC2)N2CCC(n3c(=O)[nH]c4ccccc43)CC2)cc1 (stereo unspecified)	·	-5.9	·	·	·	20.1*	23.6*	0.1	GFP quench dose=>67.5
CC(Cc1ccc(O)cc1)NCC(O)c1ccc(O)c(O)c1 (stereo unspecified)	·	-0.5	·	·	·	14.3*	9.3*	4.2
O=P(Oc1ccccc1)(Oc1ccccc1)C(O)c1ccccc1 (stereo unspecified)	4.5	5.4	2.4	2.5	30.1*	1.4	·	·	PAFAH2 confirm=16.4
CCCCn1c(NS(=O)(=O)c2ccccc2)c(C(=O)OCC)c2nc3ccccc3nc21	51.3*	-23.1	23.5	18.5	13.9	7.8	·	·	PAFAH1B3 confirm=5.3
C=CCNC(=S)N1Cc2cc(Br)ccc2-n2nncc2C1	·	1.0	·	·	·	1.6	·	·
COc1cccc(C(c2nnnn2-c2ccc3c(c2)OCCO3)N2CCC(n3c(=O)[nH]c4ccccc43)CC2)c1OC (stereo unspecified)	·	4.8	·	·	·	19.9*	18.9*	-1.1	GFP quench dose=>67.5
CCOC(=O)CNC(=O)N1Cc2ccccc2-n2nncc2C1	·	-1.1	·	·	·	2.7	·	·
CCC(C)NC(=O)c1c(N)n(CCCOC)c2nc3ccccc3nc12 (stereo unspecified)	61.6*	6.1	18.4	18.3	9.2	27.0*	2.0	-0.6	PAFAH1B3 confirm=18.6
Cc1cccc(N2C(=O)NC(=O)/C(=C\c3cc(C)n(-c4sc5c(c4C#N)CCCC5)c3C)C2=O)c1C	7.6	-30.2	3.0	8.7	32.8*	2.6	·	·	PAFAH2 confirm=21.5
COc1ccc(-n2nnnc2C(c2ccccc2)N2CCC(n3c(=O)[nH]c4ccccc43)CC2)cc1 (stereo unspecified)	·	-3.3	·	·	·	6.9	·	·
O=c1[nH]c2ccccc2n1C1CCN(C(c2nnnn2-c2ccc3c(c2)OCCO3)C2CC2)CC1 (stereo unspecified)	·	-3.6	·	·	·	17.2*	19.9*	0.8	GFP quench dose=>67.6
N#CC1c2ccccc2-n2nncc2CN1C(=O)c1ccccc1F (stereo unspecified)	·	-2.0	·	·	·	1.9	·	·
